From PubChem BioAssay
Active and inactive are the calls of the source.

Assays:
[1] = test system: Wnt5a (protein binding on small-molecule microarray); experiment: small molecules binding Wnt5a protein – biophysical, small-molecule microarray, 635/667 nm fluorescence, primary screen (AID 1142); settings: 635 nm fluorescence, higher = more signal;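 also: fluorescence read at 667 nm with signal to noise per printed feature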
[2] = ATP-based viability of Huh7 replicon cells – cell-based, CellTiter-Glo luminescence, basal, 48 h, cytotoxicity control for HCV replication inhibitor project, primary screen (AID 1143); settings: higher = more signal, called active from +8 up or from −8 down;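 also: Huh7 hepatoma cells carrying a hepatitis C replication reporter with no stimulus; test concentration not given here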
[3] = basal CRE-LacZ reporter activity in PC12 – cell-based, unstimulated, primary screen (AID 1145); settings: no forskolin, luminescence, 4.5 h, higher = more signal, called active from +8 up or from −8 down
[4] = forskolin-driven CRE-LacZ activity in PC12 – cell-based, CRE-LacZ reporter, forskolin-stimulated, primary screen (AID 1146); settings: luminescence, 4.5 h, higher = more signal, called active from +8 up or from −8 down;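 also: PC12 cells with 6xCRE LacZ reporter stimulated by forskolin 10 µM; beta-galactosidase reporter signal reflecting CREB driven transcription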
[5] = molecular target: Streptavidin (Streptomyces avidinii) (UniProt P22629); experiment: compounds binding control protein streptavidin – biophysical, small-molecule microarray, 635/667 nm fluorescence, artefact control for SMM compound annotation, primary screen (AID 1147); settings: higher = more signal;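 also: signal reflects streptavidin binding to arrayed compounds as a control protein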
Chain of Streptavidin (Streptomyces avidinii) (P22629 whole entry, looked up): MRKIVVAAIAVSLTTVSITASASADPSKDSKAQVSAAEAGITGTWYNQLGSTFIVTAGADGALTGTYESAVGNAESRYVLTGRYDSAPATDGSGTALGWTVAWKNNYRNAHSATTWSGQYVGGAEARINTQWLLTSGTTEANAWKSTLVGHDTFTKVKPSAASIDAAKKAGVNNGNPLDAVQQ

[6] = probe aInhba binding on compound microarray – biochemical, small-molecule microarray, 635/667 nm fluorescence, primary screen (AID 1148); settings: higher = more signal;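 also: score merges 667nm spot fluorescence with signal-to-noise for antibody binding to printed compounds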
Torsin-1A (Homo sapiens) [7] = molecular target: Torsin-1A (Homo sapiens) (UniProt O14656); experiment: TOR1A wild-type binding on microarray – cell lysate, small-molecule microarray, lysate, 635/667 nm, primary screen (AID 1149); settings: COS7 hTOR1A-WT lysate, 635 nm fluorescence, higher = more signal
Chain of Torsin-1A (Homo sapiens) (O14656 whole entry, looked up): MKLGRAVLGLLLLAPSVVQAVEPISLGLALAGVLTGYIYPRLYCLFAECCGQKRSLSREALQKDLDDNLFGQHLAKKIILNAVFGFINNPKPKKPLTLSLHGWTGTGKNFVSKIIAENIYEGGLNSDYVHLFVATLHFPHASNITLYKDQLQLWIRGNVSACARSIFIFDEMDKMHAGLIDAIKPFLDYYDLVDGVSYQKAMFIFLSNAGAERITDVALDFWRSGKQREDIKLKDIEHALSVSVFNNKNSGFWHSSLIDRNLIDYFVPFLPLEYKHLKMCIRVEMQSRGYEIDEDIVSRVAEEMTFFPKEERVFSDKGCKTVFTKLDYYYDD

Torsin-1A (Homo sapiens) [8] = molecular target: Torsin-1A (Homo sapiens) (UniProt O14656); experiment: torsin A mutant lysate binding on microarrays – cell lysate, small-molecule microarray, COS7 lysate, 635/667 nm fluorescence, primary screen (AID 1150); settings: COS7 hTOR1A mutant lysate, 635 nm fluorescence, higher = more signal;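 also: score pools 667 nm emission and signal to noise measuring lysate protein binding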
[9] = test system: Sonic hedgehog protein (Shh); experiment: Sonic hedgehog microarray binding compounds – biochemical, small-molecule microarray, 635/667 nm fluorescence, primary screen (AID 1151); settings: 635 nm fluorescence, higher = more signal;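 also: Shh protein binding to compounds spotted on small-molecule microarray slides; score combines spot fluorescence intensity with signal-to-noise across triplicate slides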
[10] = optical density shifts of acrAB sulA E. coli – strain DRC41, OD650, 48 h, E. coli filamentation inducer project, primary screen (AID 1152); settings: higher = more signal, called active from +8 up or from −8 down;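 also: E. coli MC1000 strain DRC41 lacking acrAB efflux pump and sulA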
[11] = probe aLefty1 binding on compound microarray – biochemical, small-molecule microarray, 635/667 nm fluorescence, primary screen (AID 1153); settings: higher = more signal;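 also: score merges spot fluorescence with signal-to-noise ratio from the scanned slide images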
[12] = plasmodial surface anion channel blockers, osmotic lysis – cell-based, P. falciparum Indochina, OD700, 1 h, primary screen (AID 1154); settings: P. falciparum Indochina infected RBC osmotic lysis, higher = more signal, called active from +8 up or from −8 down
[13] = plasmodial surface anion channel blockers, osmotic lysis – cell-based, P. falciparum Indochina, OD700, 2 h, primary screen (AID 1155);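 also: lysis reports solute entry through the parasite surface anion channel PSAC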; settings: P. falciparum Indochina infected erythrocytes, higher = more signal, called active from +8 up or from −8 down
[14] = changes in parasitized red cell lysis, either direction – P. falciparum Indochina, OD700, 3 h, PSAC antagonist project, primary screen (AID 1156); settings: P. falciparum-infected erythrocytes, osmotic lysis, higher = more signal, called active from +8 up or from −8 down
[15] = plasmodial surface anion channel blockers, osmotic lysis – cell-based, P. falciparum Indochina, OD700, 18 h, primary screen (AID 1157); settings: P. falciparum Indochina infected erythrocytes, osmotic lysis OD700, 18 h; higher = more signal, called active from +8 up or from −8 down
[16] = S6 kinase pathway phospho-S6 level changes – cell-based, A549, cytoblot, luminescence, serum-stimulated, primary screen (AID 1158); settings: 5 h, higher = more signal;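 also: serum-stimulated A549 lung adenocarcinoma cells; signal is phosphorylated S6 detected by cytoblot immunostaining with HRP secondary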
[17] = molecular target: NADPH oxidase 2 (Homo sapiens) (UniProt P04839); experiment: compounds shifting NOX2 Amplex Red fluorescence – cell-based, HEK293-NOX2, PMA-stimulated, NOX inhibitor project, primary screen (AID 1159); settings: 45 min, higher = more signal, called active from +8 up or from −8 down; also: test concentration not given here
Chain of NADPH oxidase 2 (Homo sapiens) (P04839 whole entry, looked up): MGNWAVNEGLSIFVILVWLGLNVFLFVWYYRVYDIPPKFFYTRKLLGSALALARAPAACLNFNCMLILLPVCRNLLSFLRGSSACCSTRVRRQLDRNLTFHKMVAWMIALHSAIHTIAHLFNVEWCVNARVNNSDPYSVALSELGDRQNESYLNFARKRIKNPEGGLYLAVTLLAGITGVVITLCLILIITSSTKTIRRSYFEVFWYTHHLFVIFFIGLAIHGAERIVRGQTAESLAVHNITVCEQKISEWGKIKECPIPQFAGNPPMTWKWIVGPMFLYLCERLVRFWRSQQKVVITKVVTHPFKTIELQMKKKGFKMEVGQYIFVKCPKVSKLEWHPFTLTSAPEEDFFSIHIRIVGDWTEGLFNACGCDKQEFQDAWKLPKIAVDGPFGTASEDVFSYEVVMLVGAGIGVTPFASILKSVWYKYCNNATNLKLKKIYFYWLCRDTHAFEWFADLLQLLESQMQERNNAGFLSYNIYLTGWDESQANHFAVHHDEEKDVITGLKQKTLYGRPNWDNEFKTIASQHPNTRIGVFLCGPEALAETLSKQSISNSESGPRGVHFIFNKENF

[18] = molecular target: NADPH oxidase 4 (Homo sapiens) (UniProt Q9NPH5); experiment: compounds shifting NOX4 Amplex Red fluorescence – cell-based, HEK293-NOX4, tetracycline-induced, NOX inhibitor project, primary screen (AID 1160); settings: HEK293-NOX4, Amplex Red H2O2 fluorescence, 45 min; higher = more signal, called active from +8 up or from −8 down
Chain of NADPH oxidase 4 (Homo sapiens) (Q9NPH5 whole entry, looked up): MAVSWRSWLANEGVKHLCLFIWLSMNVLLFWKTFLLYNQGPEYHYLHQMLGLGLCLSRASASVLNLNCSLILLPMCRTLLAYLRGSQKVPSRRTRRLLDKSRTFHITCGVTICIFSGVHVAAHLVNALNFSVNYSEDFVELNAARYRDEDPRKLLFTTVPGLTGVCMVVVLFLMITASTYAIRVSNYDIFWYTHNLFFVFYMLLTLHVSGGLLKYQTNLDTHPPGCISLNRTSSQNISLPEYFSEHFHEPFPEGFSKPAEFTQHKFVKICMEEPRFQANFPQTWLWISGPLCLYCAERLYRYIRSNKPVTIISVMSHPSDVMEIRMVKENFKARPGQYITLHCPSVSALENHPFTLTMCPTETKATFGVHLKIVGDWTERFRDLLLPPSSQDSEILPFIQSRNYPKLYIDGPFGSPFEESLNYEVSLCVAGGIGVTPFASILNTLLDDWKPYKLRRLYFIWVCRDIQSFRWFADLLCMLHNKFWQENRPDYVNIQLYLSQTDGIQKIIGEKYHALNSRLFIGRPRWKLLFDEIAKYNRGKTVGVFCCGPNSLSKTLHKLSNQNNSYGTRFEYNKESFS

[19] = molecular target: NADPH oxidase 5 (Homo sapiens) (UniProt Q96PH1); experiment: compounds shifting NOX5 Amplex Red fluorescence – cell-based, HEK293-NOX5, NOX inhibitor project, primary screen (AID 1161); settings: HEK293-NOX5, ionomycin, 45 min, higher = more signal
Chain of NADPH oxidase 5 (Homo sapiens) (Q96PH1 whole entry, looked up): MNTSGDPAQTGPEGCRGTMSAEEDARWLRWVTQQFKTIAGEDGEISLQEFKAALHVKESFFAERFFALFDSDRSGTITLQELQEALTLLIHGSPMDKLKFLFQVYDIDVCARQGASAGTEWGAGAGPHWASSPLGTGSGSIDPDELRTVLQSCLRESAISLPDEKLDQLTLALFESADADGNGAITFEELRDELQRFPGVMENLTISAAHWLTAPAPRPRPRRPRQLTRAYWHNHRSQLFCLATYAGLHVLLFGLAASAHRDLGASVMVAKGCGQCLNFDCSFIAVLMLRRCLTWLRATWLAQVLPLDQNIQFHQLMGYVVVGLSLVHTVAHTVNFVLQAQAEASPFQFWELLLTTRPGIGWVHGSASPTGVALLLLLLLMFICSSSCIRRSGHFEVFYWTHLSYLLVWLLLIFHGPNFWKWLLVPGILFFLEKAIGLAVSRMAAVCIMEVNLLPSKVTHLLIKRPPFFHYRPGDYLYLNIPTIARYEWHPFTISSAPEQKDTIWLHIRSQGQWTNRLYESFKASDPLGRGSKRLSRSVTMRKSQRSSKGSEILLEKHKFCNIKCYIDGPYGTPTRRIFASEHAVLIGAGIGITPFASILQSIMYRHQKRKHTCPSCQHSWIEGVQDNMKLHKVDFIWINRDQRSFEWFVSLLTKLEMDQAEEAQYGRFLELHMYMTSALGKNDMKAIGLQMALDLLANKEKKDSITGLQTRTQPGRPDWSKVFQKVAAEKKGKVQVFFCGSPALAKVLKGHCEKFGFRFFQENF

Compound | composite z-score [1] | z-score [2] | z-score [3] | z-score [4] | composite z-score [5] | composite z-score [6] | composite z-score (Torsin-1A (Homo sapiens) [7]) | composite z-score (Torsin-1A (Homo sapiens) [8]) | composite z-score [9] | z-score [10] | composite z-score [11] | z-score [12] | z-score [13] | z-score [14] | z-score [15] | z-score [16] | z-score [17] | z-score [18] | z-score [19]
CC(C)[Si](OCCCNS(=O)(=O)c1ccc(Br)cc1)(C(C)C)C(C)C | 0.0488 | -5.53 (inactive) | -0.752 (inactive) | -0.4 (inactive) | 0.623 | 0.0161 | 0.923 | 0.31 | 0.72 | 3.27 (inactive) | -0.0236 | 0.869 (inactive) | 0.0808 (inactive) | -3.37 (inactive) | -0.442 (inactive) | 4.17 | 1.84 (inactive) | -0.843 (inactive) | -3.06
Cc1ccc(S[C@]2(C(=O)NCCN3CCOCC3)CC(=O)N(C3Cc4ccccc4C3)[C@@H]2c2ccc(CO)cc2I)cc1 | -0.149 | -2.98 (inactive) | 0.531 (inactive) | 0.174 (inactive) | -0.658 | 0.0756 | -0.434 | -0.131 | -0.678 | 1.86 (inactive) | 0.392 | 6.65 (inactive) | -0.0443 (inactive) | 0.591 (inactive) | -0.926 (inactive) | 1.22 | 2.05 (inactive) | -1.59 (inactive) | 1.33
[N-]=[N+]=NCc1ccccc1C[C@]1(C(N)=O)N=C(c2ccc(OCCCO)cc2)O[C@H]1c1ccccc1CN=[N+]=[N-] | 0.447 | -5.2 (inactive) | 1.08 (inactive) | -0.375 (inactive) | 1.68 | 0.17 | 0.105 | 0.369 | -0.742 | 0.0277 (inactive) | 0.71 | 29.3 (active) | 19.8 (active) | 1.82 (inactive) | 2.86 (inactive) | 2.41 | -1.06 (inactive) | 0.885 (inactive) | -0.692
C=CCc1cccc([C@H]2N[C@H](C(=O)O)CC[C@@H]2C)c1 | 0.023 | 0.0815 (inactive) | 1.46 (inactive) | -0.675 (inactive) | -0.0599 | -0.101 | 0.352 | 0.122 | 1.54 | 0.574 (inactive) | -0.237 | 0.734 (inactive) | 1.15 (inactive) | 0.794 (inactive) | 0.443 (inactive) | -0.167 | 0.183 (inactive) | 0.773 (inactive) | 0.0482
CCN1C(C)=C(C(=O)OC)[C@@H](c2ccccc2)N2C(=O)[C@](O)(C(=O)OC)[C@@H](c3ccccc3)C(C(=O)c3ccccc3)=C12 | 0.271 | -1.49 (inactive) | 1.55 (inactive) | 0.214 (inactive) | 0.0306 | -0.0552 | 0.5 | 0.269 | 0.473 | 0.282 (inactive) | -0.142 | 1.78 (inactive) | 0.489 (inactive) | 1.16 (inactive) | 0.978 (inactive) | 1.3 | 0.6 (inactive) | 0.828 (inactive) | -0.284
